# Several values for one entry are separate records, joined by “and”; a condition that tells them apart may be missing. Equal values may be shown once. The panel holds about 79,000 compounds, 15% with a hit somewhere; the sample as a whole holds those more often. A structure can be active in one record and inactive in another. Activity calls are given as the source filed them. No stated cut-off is given here; in the data, active means growth inhibition above about 70%; inactive means the rest.
# Tests used:
# [1] = NCI Yeast Anticancer Drug Screen. Data for the rad50 strain (AID 155);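 further: 0% = growth of vehicle-only cultures of the same strain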; conditions: S. cerevisiae rad50 strain growth inhibition, stronger effect = higher value
# Outline: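 Inhibition values express reduced yeast growth in compound-treated cultures relative to vehicle-treated controls.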
# [2] = NCI Yeast Anticancer Drug Screen. Data for the mec2-1 strain (AID 157); conditions: S. cerevisiae mec2-1 strain, stronger effect = higher value
# Outline: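 Readout is yeast growth inhibition, normalised to vehicle-treated controls, in the mec2-1 strain exposed to compound.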
# [3] = NCI Yeast Anticancer Drug Screen. Data for the sgs1 mgt1 strain (AID 161);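 further: 0% = growth of cultures given vehicle only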; conditions: S. cerevisiae sgs1 mgt1 strain, stronger effect = higher value
# Outline: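 Compounds are added to genetically altered yeast, and growth is compared with cultures given vehicle alone to give percent inhibition.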
# [4] = NCI Yeast Anticancer Drug Screen. Data for the cln2 rad14 strain (AID 165);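 further: 0% = growth equal to vehicle treated cultures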; conditions: S. cerevisiae cln2 rad14 strain, stronger effect = higher value
# Outline: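 Relative to vehicle controls, growth inhibition of compound-treated cln2 rad14 yeast was recorded.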
# [5] = NCI Yeast Anticancer Drug Screen. Data for the bub3 strain (AID 167); conditions: S. cerevisiae bub3 mutant strain, stronger effect = higher value
# Outline: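 Steps: expose the mutant yeast strain to compound; grow alongside vehicle-treated cultures; measure growth; express inhibition against the vehicle cultures.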
# [6] = NCI Yeast Anticancer Drug Screen. Data for the mlh1 rad18 strain (AID 175); conditions: S. cerevisiae mlh1 rad18 strain growth inhibition, stronger effect = higher value
# Outline: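 Test agents were incubated with a yeast strain of defined genotype (DNA damage repair defect). Inhibition of growth was derived by comparison with vehicle-exposed cultures.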
# [7] = at 5.0 µM (retest, dose inferred, filed as 0.5)
# [8] = at 50.0 µM (retest, dose inferred, filed as 5.0)
Compound,"growth inhibition [1, 7]","growth inhibition [1, 8]",growth inhibition ([1]; at 50.0 µM),"growth inhibition [2, 7]","growth inhibition [2, 8]",growth inhibition ([2]; at 50.0 µM),"growth inhibition [3, 7]","growth inhibition [3, 8]",growth inhibition ([3]; at 50.0 µM),"growth inhibition [4, 7]","growth inhibition [4, 8]",growth inhibition ([4]; at 50.0 µM),"growth inhibition [5, 7]","growth inhibition [5, 8]",growth inhibition ([5]; at 50.0 µM),"growth inhibition [6, 7]","growth inhibition [6, 8]",growth inhibition ([6]; at 50.0 µM)
CC(=O)Nc1cccc([As+](C)(c2cccc(NC(C)=O)c2)c2cccc(NC(C)=O)c2)c1,-1% (inactive),11% (inactive),4.35% (inactive),13% (inactive),14% (inactive),-2% (inactive),-14% (inactive),13% (inactive),-5.65% (inactive),18% (inactive),15% (inactive),-26% (inactive),5% (inactive),3% (inactive),6.05% (inactive),7% (inactive),11% (inactive),8.65% (inactive)
FC(F)(F)c1nc2ccc(SSc3ccc4nc(C(F)(F)F)[nH]c4c3)cc2[nH]1,-8% (inactive),17% (inactive),96% (active),13% (inactive),20% (inactive),93.8% (active),-3% (inactive),12% (inactive),96.6% (active),8% (inactive),-32% (inactive),92.3% (active),1% (inactive),14% (inactive),95.5% (active),2% (inactive),-6% (inactive),97.2% (active)
Fc1cccc(C2N(Cc3ccc(N(CCCl)CCCl)cc3Cl)CCCN2Cc2ccc(N(CCCl)CCCl)cc2Cl)c1,-28% (inactive),92% (active),12.7% (inactive),15% (inactive),95% (active),54.5% (inactive),-3% (inactive),95% (active),-18.4% (inactive),-5% (inactive),93% (active),-6.1% (inactive),-2% (inactive),92% (active),83.2% (active),6% (inactive),94% (active),9.15% (inactive)
Brc1ccc(N2C[N+](c3ccc(Br)cc3)=NC(c3ccccc3)=N2)cc1,23% (inactive),94% (active),97.5% (active) and 18.3% (inactive),-2% (inactive),96% (active),97.8% (active) and -1.3% (inactive),6% (inactive),92% (active),98.5% (active) and 10.9% (inactive),16% (inactive),98% (active),98.5% (active) and 10.1% (inactive),2% (inactive),99% (active),98.5% (active) and -3.05% (inactive),9% (inactive),97% (active),98.3% (active) and 13.1% (inactive)
O=P(O/C(=C\c1ccccc1)c1ccccc1)(c1ccccc1)c1ccccc1,18% (inactive),96% (active),96.8% (active),17% (inactive),98% (active),98.3% (active),15% (inactive),98% (active),98.2% (active),8% (inactive),97% (active),96.2% (active),11% (inactive),97% (active),97% (active),7% (inactive),97% (active),93.7% (active)
CCCCCC(Cn1ccnc1)c1ccc(Cl)cc1Cl (centres undefined),72% (active),95% (active),99.5% (active),50% (inactive),94% (active),99% (active),69% (inactive),97% (active),99.4% (active),72% (active),98% (active),99.7% (active),72% (active),99% (active),99.8% (active),72% (active),100% (active),99.6% (active)
N#CC(=C=N)N=C(F)C(C#N)=C(C#N)C#N,-1% (inactive),68% (inactive),87% (active),-2% (inactive),88% (active),82.6% (active),13% (inactive),86% (active),73.2% (active),7% (inactive),94% (active),90.3% (active),6% (inactive),77% (active),86.8% (active),25% (inactive),93% (active),94.8% (active)
CCNC(C)(C)C(SS)c1ccc(Br)cc1 (centres undefined),6% (inactive),10% (inactive),66.3% (inactive),2% (inactive),-3% (inactive),57.1% (inactive),-3% (inactive),18% (inactive),73.8% (active),25% (inactive),33% (inactive),34.9% (inactive),-15% (inactive),17% (inactive),84.8% (active),-21% (inactive),20% (inactive),78.6% (active)
